Measurements taken from ChEMBL document CHEMBL4513216, “Probing the Open Global Health Chemical Diversity Library for Multistage-Active Starting Points for Next-Generation Antimalarials” (ACS Infect Dis, 2020).
About 2,100 (3.2%) of roughly 65,000 compounds showed an effect of 50% or more. The median lay at about -52%. Many of the other results were omitted from the sample, so strong results are more common in it than they were.

Test system: Plasmodium falciparum
Experiment: Screen against P. falciparum Asexual Blood Stage (ABS), at 5uM
Format: functional, Dd2
Settings: tested at 5 uM

Row | SMILES | INHIBITION [%]
1 | O=C(COCCOc1ccccc1)NC1CCN(c2ncccn2)CC1 | -7.73
2 | CC(C)C(NC(N)=O)C(=O)NCc1ccc(N2CCCC2)nc1 (stereo unspecified) | -34.4
3 | Cc1csc2c(N3CCC(NCCCc4ccncc4)CC3)ncnc12 | 64.6
4 | CNC(=O)CN1CCCC12CCN(C(=O)c1ccoc1)CC2 | 53.1
5 | CCc1ccc(C2CC(=O)Nc3cc(OC)c(NS(C)(=O)=O)cc32)o1 (stereo unspecified) | -121
6 | Cn1cc([C@@H]2CN(S(C)(=O)=O)C[C@H]2N)c2ccncc21 | 16.8
7 | COc1cccc2c1OCC(Cc1cc(C(=O)N3CCCC3)ccn1)C2 (stereo unspecified) | -9.28
8 | Cc1cc(C)c(N(CC(O)CNCc2ccco2)S(C)(=O)=O)c(C)c1 (stereo unspecified) | 60.7
9 | Cc1ccc(CN2Cc3c(C(=O)N(C)C)nn(C)c3C2)s1 | -70.8
10 | COCCN1CCN(CCCS(C)(=O)=O)CC1C (stereo unspecified) | -42.5
11 | Cc1cc(C)c2nc(C3CC3)cc(C(=O)N3CCCC3C(N)=O)c2c1 (stereo unspecified) | -98.6
12 | CC(C)N(C)C(=O)C1CCN(Cc2cnc3ccccn23)CC1 | -38.4
13 | O=C1CC(c2ccncc2)C2(CCN(CCc3ccccc3)CC2)N1 (stereo unspecified) | -55.3
14 | COc1ccc(NC(=O)c2cnc(N3CCN(C)CC3)nc2C)cc1 | -103
15 | CN(C)C(=O)N1CC2(CCNCC2)c2cc(Cl)ccc21 | 25.5
16 | O=C(CCN1C[C@H]2CC[C@@H]1C2)N1CCN(c2cccc(Cl)c2)C(=O)C1 | -40
17 | CC(Cn1ccnc1)NC(=O)C1(c2ccc(F)cc2)CCCC1 (stereo unspecified) | -16.4
18 | CCc1ccccc1Nc1noc2c1CN(C(=O)C1CCCO1)CC2 (stereo unspecified) | 68.6
19 | CCC(c1ccc(F)cc1F)N1CCN(CCO)CC1 (stereo unspecified) | 34.1
20 | Cc1ccc(CNC2CCCc3c2cnn3Cc2ccccc2)s1 (stereo unspecified) | 16.3
21 | Cc1nc(CN2CCN(C(=O)C(C(C)C)n3cncn3)CC2)cs1 (stereo unspecified) | -61.1
22 | Cc1nn(-c2ccccc2)c(C)c1-c1ccnc(N2CCCOCC2)n1 | -64.7

Row | SMILES | INHIBITION [%]
23 | CC(NCc1cccs1)c1ccc(OCc2nccn2C)cc1 (stereo unspecified) | -50.1
24 | CC(=O)N1CCC(NC(=O)N(C)Cc2c(C)noc2C)CC1 | 51.4
25 | c1cnnc(N2CCCC2CNCc2nc(-c3ccco3)no2)c1 (stereo unspecified) | 50.5
26 | CCn1ccnc1CN1CCN(CC(=O)NC(=O)NC2CC2)CC1 | -97.3
27 | Cc1cnn(CC2CCN(CC(O)Cn3cccn3)CC2)c1 (stereo unspecified) | -78.8
28 | c1ccc(C[C@H]2CN(Cc3nccs3)CC[C@H]2OCC2CC2)cc1 | 40.9
29 | NC(=O)CN1CCCC1c1cncc(Oc2ccc(Cl)cc2)n1 (stereo unspecified) | 9.38
30 | CC(NC(=O)Nc1ccc(-c2csnn2)cc1)C(=O)NC(C)(C)C (stereo unspecified) | -94.8
31 | CN1CCCC1c1cccc(Cc2ccccc2F)n1 (stereo unspecified) | -1.19
32 | CC(C)CC(NCc1cccs1)c1ccccn1 (stereo unspecified) | -21.4
33 | O=C1N(Cc2cccc(F)c2)CCC12CCCN(c1ncc(F)cn1)C2 (stereo unspecified) | -95.8
34 | CCCn1ncc(CN2C[C@@H]3CCCN3C[C@@H]2Cc2ccccc2)c1C | 63.8
35 | COCCOCC(=O)Nc1ccnn1-c1ccc(Cl)cc1 | -100
36 | CCOc1ccc(NC(=O)NCCS(=O)(=O)CC)cc1C | 4.65
37 | CN1CCN(Cc2ccc(Cl)cc2)CC1C(=O)O (stereo unspecified) | -94.1
38 | CN(C)CC(=O)N1CCC2(CCN(Cc3cccc(F)c3)CC2)C1 | 36.4
39 | COCCNC(=O)CN(C)C(C)c1nc(C)no1 (stereo unspecified) | -63.5
40 | CN1CC[C@@H]2[C@@H]1CCN2Cc1ccc2c(c1)OCO2 | 43
41 | CC(NCc1cnc(N2CCOCC2)nc1)c1ccc(Cl)s1 (stereo unspecified) | -25.9
42 | CCn1nc2c(cc1=O)CN(CC(=O)Nc1nncs1)CC2 | -35
43 | CCS(=O)(=O)CCNC1CCN(c2nc3ccc(Cl)cc3s2)CC1 | -52
44 | CCC(CO)NCc1ccc(-c2ccccc2F)o1 (stereo unspecified) | -35.5

Row | SMILES | INHIBITION [%]
45 | CCN1CCO[C@@H]2CN(C(=O)c3ccc4[nH]ccc4c3)CC[C@@H]2C1 | -49.2
46 | Cc1c(Cc2ccccc2)c(O)nc2nc(N3CCOCC3)nn12 | -56.2
47 | CN(C)C(CNCc1nc(-c2ccsc2)no1)c1ccsc1 (stereo unspecified) | 55.4
48 | Cc1cc(C)c2cc(CNCc3ccc(C)o3)c3nn(C)c(=O)n3c2c1 | 63.9
49 | CCCN(C(=O)c1ccccn1)c1nc2c(s1)CCc1c-2cnn1C | 38.1
50 | CN(C)CC(=O)N1CC2(CCN(C(=O)Nc3ccccc3)C2)C1 | 50
51 | Cc1cccc(-c2noc(CN3CCn4c(nnc4C4CC4)C3)n2)c1 | -35.8
52 | Cc1cccc(C(=O)NC(CN2CCCC2=O)c2ccccc2)n1 (stereo unspecified) | -161
53 | CNc1cc(C)nc(N2C[C@@H](C(=O)O)[C@H](C3CC3)C2)n1 | -75.5
54 | OC[C@H]1CN(Cc2c(Cl)cncc2Cl)C[C@H]1CN1CCOCC1 | -53.1
55 | CC(=O)N(Cc1ncc(C(C)C)o1)C1CCN(Cc2cc(C)on2)C1 (stereo unspecified) | -83.8
56 | CN(C)C(=O)N1CCC2(CCCN(CCOc3ccccc3)C2)C1 (stereo unspecified) | 40.1
57 | CC(C)c1cc(C(=O)NCCc2nc(-c3ccncc3)n[nH]2)[nH]n1 | 66.4
58 | COc1cc(-c2ccc(F)c3c2OC(CN)C3)cc(OC)c1OC (stereo unspecified) | -12.8
59 | Fc1ccc(-c2cnc(CN3CCn4c(nnc4C4CC4)C3)o2)cc1 | 53.1
60 | O=c1[nH]ccc2cc(-c3cc(O)cc(CCC4CCCCN4)c3)ccc12 (stereo unspecified) | -57.5
61 | CCCn1c(NCCc2ccccc2)nc2c(C)nn(C)c2c1=O | -42.9
62 | CC(C)c1nc(CN2CCCC2CN2CCCC2)cs1 (stereo unspecified) | 68
63 | Cn1cc(CN2CCC3(CC2)CCN(Cc2ccccn2)CC3)cn1 | -19.8
64 | COC(=O)c1ncccc1N1CCN(C(=O)CN2CCOCC2)CC1 | -131
65 | N#CCCN(CCN1CCOCC1)Cc1ccc(F)c(Br)c1 | 52.6
66 | CC(C)NC(=O)C1CN(C(=O)NCc2ccccc2)CC12CCOCC2 (stereo unspecified) | -153
